Most compounds without a hit are left out; they make up all but 2.4% or so of the library.
AmpC inh det: blocks E. coli AmpC beta-lactamase in presence of detergent. Potency, µM (highest dose often 28.7 µM), for the others: at the top dose activity change, negative = inhibition. purified AmpC, nitrocefin hydrolysis with detergent. 0.09% of 71,000 active. P00811; active = well fitted curve in the direction sought with a large enough effect; inconclusive = small, poorly fitted or top-dose-only effect; note: % is set by controls: 0 for no effect and ±100 for the full control effect
Target sequence (P00811 whole entry, looked up): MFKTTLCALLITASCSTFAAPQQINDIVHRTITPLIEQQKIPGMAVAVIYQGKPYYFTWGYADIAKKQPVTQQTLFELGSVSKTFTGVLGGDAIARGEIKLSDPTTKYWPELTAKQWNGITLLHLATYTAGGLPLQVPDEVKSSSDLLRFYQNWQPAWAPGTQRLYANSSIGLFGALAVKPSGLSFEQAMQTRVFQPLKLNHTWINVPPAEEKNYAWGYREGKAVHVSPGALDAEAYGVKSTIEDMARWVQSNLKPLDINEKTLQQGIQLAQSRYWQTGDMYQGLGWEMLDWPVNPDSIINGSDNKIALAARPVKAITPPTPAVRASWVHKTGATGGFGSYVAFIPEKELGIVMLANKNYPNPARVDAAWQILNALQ
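E. coli AmpC (5.3 nM) in 20 mM phosphate pH 7.0 with 0.01% Triton X-100, preincubated 15 min RT with compound; nitrocefin (2 uL of 800 uM stock) hydrolysis followed by 480 nm absorbance every 20 s over 4 min.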
LT uptake inh: inhibitors of anthrax lethal toxin internalization. Cells, anthrax lethal toxin internalization, FRET ratio (460/530). Potency, µM (titrated, usually from 40 µM), for the others: top-dose activity change, negative = inhibition, most hits filed as inhibitors. 0.67% of 70,000 active; note: % is set by controls: 0 for no effect and ±100 for the full control effect; nearly all actives have a fitted effect of over 50% in size
AmpC inh no det: inhibitors of E. coli AmpC beta-lactamase without detergent | P00811 | AmpC nitrocefin hydrolysis, absorbance 480 nm, no detergent | Potency, µM (top dose mostly 28.7 µM), for the others: top-dose activity change, negative = inhibition | 1.8% of 71,000 active | AID 585; note: % of control where 0% means no effect
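Enzyme, pH 7.0 phosphate. Compound titrations were pre-incubated with AmpC for 15 min at room temperature before nitrocefin (stock 800 uM) addition; product formation was recorded at 480 nm every 20 s for 4 min.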
Prx2 Sm inh: blocks S. mansoni peroxiredoxin 2 enzymatic activity; S. mansoni Prx2 activity coupled to TGR/GSH (TGR is thioredoxin glutathione reductase), NADPH fluorescence loss, qHTS; AID 448; Potency, µM; 0.07% of 65,000 active
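Enzyme mix: 100 uM NADPH, 25 nM TGR, 700 uM GSH, 50 nM Prx2 in 100 mM phosphate pH 7.4, 10 mM EDTA, 0.01% Tween-20. 15 min RT with compound; NADPH/GSH added, H2O2 starts reaction; NADPH fluorescence read 8 min.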
* marks the source's active call; other numbers are inactive results; u = inconclusive; x = no result shown; [ ] = dose if it differs, or a comment. Unless noted, calls come from the whole dose curve. Potency is the fitted concentration of half-maximal effect.

SMILES | AmpC inh det | LT uptake inh | AmpC inh no det | Prx2 Sm inh
CC(C)C1=CC2=CC[C@H]3[C@@](C)(CCC[C@]3(C)C(=O)O)[C@@H]2CC1 | -1.1% | u | -8.3% | >57
CCCN1C(=O)c2cc(C(=O)NC3CCCCCC3)ccc2C1O (stereo not drawn) | 15.1% | -3.7% | 3.98µM*[single pt active] | >57
O=C(Nc1nc(-c2ccccn2)cs1)c1ccc(Cl)s1 | 5.9% | 6.31µM* | -1.1% | >57
O=C(c1ccco1)N1CCN(c2nc3ccccc3n3nnnc23)CC1 | 21.2% | -3.8% | 39.7% | >57
Cc1cccc(C2CC(c3ccc(Cl)cc3)Nc3nc(N)nn32)c1 (stereo not drawn) | 12.3% | -2.1% | 3.98µM*[single pt active] | >57
COc1ccccc1NC(=O)c1nnn(CC(=O)Nc2ccccc2)c1N | 9.9% | -3.9% | -21.8% | >57
CS(=O)(=O)N1CCc2cc(-c3csc(NC(=O)Cc4cccs4)n3)ccc21 | 1.1% | 12.6µM* | u | >57
Cc1cc(N2CCC(N(C)C3CCCC3)CC2)nc2cc(O)ccc12 | 13.8% | 3.16µM* | 27.0% | >57
c1ccc(-c2cccc(N3CCC4(CCNCC4)CC3)c2)cc1 | -2.9% | 10µM* | 112.9% | >57
COc1ccc(OCCC(=O)NC2=NCCS2)cc1 | -5.1% | 13.7% | -1.5% | >57
CN(Cc1ccccc1)c1oc(-c2ccco2)nc1C#N | -0.7% | 10µM* | 5.9% | >57
Cc1ccc(N2C(=O)c3ccccc3C2Nc2cccnc2)nc1 (stereo not drawn) | 10.9% | -6.6% | 3.98µM*[single pt active] | >57
CCOC(=O)N1CCC(Nc2c(OCC)c(=O)c2=O)CC1 | 11.9% | -7.4% | 3.98µM*[single pt active] | >57
O=C(Nc1cccc(S(=O)(=O)C(F)F)c1)c1ccc(Cl)c(S(=O)(=O)N2CCOCC2)c1 | 2.4% | 10µM* | -7.1% | >57
O=C(N1CCOCC1)N1CCN(c2ccccc2F)CC1 | 11.8% | -8.8% | 3.98µM*[single pt active] | >57
CCN(CC)CC[n+]1ccc2c(C)c3[nH]c4ccccc4c3c(C)c2c1 | -2.0%[5.75 µM] | 3.98µM* | -9.7%[5.75 µM] | >57
O=C(CSc1nnc(CNc2ccc(Cl)cc2)o1)Nc1nc2ccccc2s1 | 0.1% | -4.0% | 3.98µM*[single pt active] | >57
O=C(CN1CCC(n2nnc3cc(F)ccc32)CC1)NC1CC1 | -3.4% | -7.8% | 3.2% | >57
Cc1nn(Cc2ccc(Cl)cc2)c(C)c1NC(=O)c1cc(-c2ccco2)on1 | -6.4% | -17.9% | 24.7% | >57
CSc1ccc(C2C(C#N)=C(N)Oc3c2ccc(=O)c2c(C)oc(C)c32)cc1 (stereo not drawn) | -4.5% | -28.6% | 10µM* | >57
COc1cccc(-c2cncnc2-n2ccnc2)c1 | -10.9% | 7.7% | -16.0% | >57
NNc1nncn1N | -3.7%[5.75 µM] | 3.4%[8 µM] | -4.7%[5.75 µM] | >57
O=C1C[C@@H]2OCC=C3CN4CC[C@]56c7ccccc7N1[C@H]5[C@@H]2[C@H]3C[C@@H]46 | 0.4% | -6.3% | -9.2% | >57
O=C(CCl)c1ccccc1 | 3.5% | 12.6µM* | -12.9% | x
CC#C[C@@]1(O)CC[C@@H]2[C@@H]3CCC4=CC(=O)CCC4=C3[C@@H](c3ccc(N(C)C)cc3)C[C@]21C | 0.2% | u | 104.9% | >57
SMILES | AmpC inh det | LT uptake inh | AmpC inh no det | Prx2 Sm inh
COc1ccc(COC(=O)N/N=C2/C[C@@H](O)[C@@H](O)[C@@H]3[C@@H]4C(=O)N([C@@H](C)c5ccccc5)C(=O)[C@H]4CC[C@H]23)cc1 | x | -4.0%[8 µM] | x | x
CC(=O)OCC1OC(C#Cc2ccc(C(C)(C)C)cc2)C=CC1OC(C)=O (stereo not drawn) | x | -10.7%[8 µM] | x | x
COc1ccc(C(=O)Oc2ccc3c(c2)OCO3)cc1OC | 9.1% | 7.94µM* | 33.4% | x
CCCCN(CC)CCNC(=O)c1cc2c(C)nc3ccccc3c2o1 | 2.5% | 12.6µM* | 11.5% | >57
COc1ccccc1C(=O)N(Cc1ccco1)C1CCS(=O)(=O)C1 (stereo not drawn) | 14.7% | 3.4% | 8.1% | >57
Cc1cc(NC(=O)Cn2c(=O)n(Cc3ccccc3)c(=O)c3ccccc32)no1 | -1.3% | -6.7% | 10µM* | >57
C[C@]1(C(=O)O)[C@@H]2CC[C@@H](O2)[C@@]1(C)C(=O)O | -2.6% | u | 0.8% | >57
COC(=O)C(C)Sc1nnc(Cc2cc(=O)[nH]c(=O)[nH]2)n1-c1cc(C)ccc1C (stereo not drawn) | 14.2% | -5.3% | 2µM* | >57
CCOC(=O)c1ccc(NC2c3ccccc3C(=O)N2c2cccnc2)cc1 (stereo not drawn) | 10.7% | -4.8% | 62.2% | >57
Cc1ccc(S(=O)(=O)C2(C(=O)Nc3cccnc3)CC2)cc1 | 13.8% | -8.5% | 3.98µM*[single pt active] | >57
COc1ccc(NC(=O)NCCCN2CCN(c3cc(C)ccc3C)CC2)cc1 | 12.1% | u | 3.98µM*[single pt active] | >57
O=C(NCc1ccc2c(c1)OCO2)Oc1ccccc1 | 12.7% | -7.9% | 3.98µM*[single pt active] | >57
Cc1ccccc1-c1cc(Nc2ccc(F)cc2)ncn1 | 7.3% | -4.5% | 0.5% | >57
O=C(CCc1nc2ccccc2[nH]1)NC1CCCCC1 | 4.0% | -15.3% | 3.98µM*[single pt active] | >57
O=C1C2C3C=CC(C3)C2C(=O)N1CCCCN1C(=O)C2C3C=CC(C3)C2C1=O (stereo not drawn) | -3.5% | -2.3% | 1.4% | >57
Oc1ccc2c3c1O[C@H]1c4c(c5ccccc5n4Cc4ccccc4)C[C@]4(O)[C@H](C2)N(CC2CC2)CC[C@@]314 | -1.5% | 25.1µM* | 34.9% | >57
Cc1ccc(-c2nnn(CC(=O)N(c3cccc(F)c3)C(C(=O)NC3CCCC3)c3ccco3)n2)o1 (stereo not drawn) | -4.4% | -9.0% | 12.6µM* | >57
Cc1nc(NC(=O)c2ccccc2)sc1-c1csc(NCc2ccco2)n1 | 13.7% | u | 12.6µM* | >57
COC(=O)/C=C\CCc1coc(/C=C\CNC(=O)OC)n1 | x | -1.1%[8 µM] | x | x
CC(C)C[C@H](NP(=O)(O)O[C@@H]1O[C@@H](C)[C@@H](O)[C@@H](O)[C@H]1O)C(=O)N[C@@H](Cc1c[nH]c2ccccc12)C(=O)O | -1.1% | -14.8% | 6.6% | >57
O=C(Cl)c1cccc([N+](=O)[O-])c1 | 14.2% | 13.4% | 0.2% | x
CCOc1ccc2nc(NC(=O)CN3CCC(n4nnc5cc(F)ccc54)CC3)sc2c1 | -5.2% | 12.6µM* | 52.4% | >57
C[C@H]1CC[C@]2(NC1)O[C@@H]1C[C@@H]3[C@@H]4CC=C5C[C@H](O)CC[C@@]5(C)[C@H]4CC[C@@]3(C)[C@H]1[C@@H]2C | -0.3% | 18.3% | -0.5% | >57
O=C(NCc1ccc2c(c1)OCO2)c1cc2c(s1)CSC2 | 5.5% | -3.1% | 12.6µM*[single pt active] | >57
COc1cc(-c2ccc(N=Nc3ccc4c(S(=O)(=O)O)cc(S(=O)(=O)O)c(N)c4c3O)c(OC)c2)ccc1N=Nc1ccc2c(S(=O)(=O)O)cc(S(=O)(=O)O)c(N)c2c1O | u | u | -41.4% | >57
CCC(=O)c1ccc(OCC(O)CN2CCOCC2)cc1 (stereo not drawn) | -3.3% | 2.9% | 17.0% | >57
COc1ccccc1S(=O)(=O)Cc1ccc(C(=O)NCCN2CCCC2)o1 | -0.3% | -1.4% | 1.7% | >57
Cc1cccc(-n2nc3c(c2NC(=O)c2ccc(Br)o2)CSC3)c1 | 0.2% | u | 10µM* | >57
